Targets with a hit are over-represented here; the source holds about 7,900 in all. About 0.6% of all pairs of compound and target were hits. A number with no mark means an inactive call.
Legend:
Experiment in all cases: log2 fold change, soluble protein after heating vs DMSO (PISA); higher = thermal stabilisation; K562 cells, 10 uM, 30 min; active = over 0.2 and 3.5 SD of the protein, either way, in both replicates (recomputed)
[1] = compound: C#Cc1cccc(Nc2ncnc3cc(OCCOC)c(OCCOC)cc23)c1 [erlotinib]
Method in brief: (§1)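 K562 cells at 2×10^6 cells/mL were given 10 μM compound for 30 min. Aliquots then went through 3 min of heating across 48°C-58°C, were pooled, and were extracted in PBS with 0.5% NP-40 at 4°C, and the supernatant after 21,000xg for 90 min was quantified by TMTpro 16plex LC-MS/MS with channel sums equalised. Thermal stability relative to control samples, from duplicates, is given as log2 fold change.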

[2] = compound: C/C(=N\NC(=O)C1=CC(=CC=C1)S(=O)(=O)N2CCOCC2)/C3=C(C=CC(=C3)Cl)O
Method in brief: as §1

[3] = compound: C1=CC(=C(C=C1Cl)C2=NC3=NC=CN=C3C(=N2)NC4=CC=NC=C4)F
Method in brief: as §1

[4] = compound: C1=CC(=CC=C1C2=NC3=C(N2)C=C(C=C3)C(=O)N)OC4=CC=C(C=C4)Cl
Method in brief: as §1

[5] = compound: C1=CC2=C(C=CC(=C2)/C=C\3/C(=O)NC(=NCC4=CC=CS4)S3)N=C1
Method in brief: as §1

[6] = compound: C1=CC2=NC=CN=C2C=C1/C=C/3\C(=O)NC(=O)S3
Method in brief: as §1

[7] = compound: C1=CC=C(C=C1)C2=NC(=C(N2)C3=CC=NC=C3)C4=CC(=C(C=C4)Cl)O
Method in brief: as §1

[8] = compound: C1=CC=C2C(=C1)C3=NNC4=CC=CC(=C43)C2=O
Method in brief: as §1

[9] = compound: C1CCN(C1)C(=O)NC2=CC=CC(=C2)NC3=NC=C(C(=N3)NCCC4=CN=CN4)Br
Method in brief: as §1

[10] = compound: C1CN(CCC1(CC2=CC=C(C=C2)Cl)N)C3=NC=NC4=C3C=CN4
Method in brief: as §1

[11] = compound: C1COCCN1CCN2C3=CC=CC=C3N=C2NC(=O)C4=CC(=CC=C4)[N+](=O)[O-] [IRAK-1-4 Inhibitor I]
Method in brief: as §1

[12] = compound: C=CC(=O)N1CCC[C@@H](n2nc(-c3ccc(Oc4ccccc4)cc3)c3c(N)ncnc32)C1 [ibrutinib]
Method in brief: as §1

[13] = compound: CC(=O)c1cnc2ccc(-c3cc(Cl)c(O)c(Cl)c3)nc2c1N[C@H]1CC[C@H](CN(C)C)CC1
Method in brief: as §1

[14] = compound: CC(C)(C)Cn1c(N)nc2ccc(-c3[nH]c(C(C)(C)C)nc3-c3ccc(F)cc3)nc21 [ralimetinib]
Method in brief: as §1

[15] = compound: CC(C)(O)CC(=O)NCCn1ccc2ncnc(Nc3ccc(Oc4cccc(C(F)(F)F)c4)c(Cl)c3)c21
Method in brief: as §1

[16] = compound: CC(C)C1=C2N=C(C=C(N2N=C1)NCC3=CC=CC=C3)NCCCCCCN
Method in brief: as §1

[17] = compound: CC(C)C[C@@H](C=O)NC(=O)[C@H](CC(C)C)NC(=O)[C@H](CC(C)C)NC(=O)OCc1ccccc1
Method in brief: as §1

[18] = compound: CC(C)N(C[C@H]1O[C@@H](n2cnc3c(N)ncnc32)[C@H](O)[C@@H]1O)[C@H]1C[C@@H](CCc2nc3cc(C(C)(C)C)ccc3[nH]2)C1 [pinometostat]
Method in brief: as §1

[19] = compound: CC1=C(C(CC(=O)N1)C2=CC=C(C=C2)C(F)(F)F)C(=O)NC3=C(C=C4C(=C3)C=NN4)F
Method in brief: as §1

[20] = compound: CC1=C(C2=C(C=C1)C(=O)C3=CC=CC=C3N2CCCN)C
Method in brief: as §1

Sequence of UniProt Q8N1A6 (Q8N1A6 whole entry, looked up): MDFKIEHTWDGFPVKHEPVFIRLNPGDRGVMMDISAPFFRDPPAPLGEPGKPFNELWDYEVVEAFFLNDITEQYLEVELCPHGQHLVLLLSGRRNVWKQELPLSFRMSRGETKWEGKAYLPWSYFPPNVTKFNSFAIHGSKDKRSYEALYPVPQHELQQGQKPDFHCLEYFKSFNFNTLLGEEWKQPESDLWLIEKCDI
Sequence of UniProt P49336 (P49336 whole entry, looked up): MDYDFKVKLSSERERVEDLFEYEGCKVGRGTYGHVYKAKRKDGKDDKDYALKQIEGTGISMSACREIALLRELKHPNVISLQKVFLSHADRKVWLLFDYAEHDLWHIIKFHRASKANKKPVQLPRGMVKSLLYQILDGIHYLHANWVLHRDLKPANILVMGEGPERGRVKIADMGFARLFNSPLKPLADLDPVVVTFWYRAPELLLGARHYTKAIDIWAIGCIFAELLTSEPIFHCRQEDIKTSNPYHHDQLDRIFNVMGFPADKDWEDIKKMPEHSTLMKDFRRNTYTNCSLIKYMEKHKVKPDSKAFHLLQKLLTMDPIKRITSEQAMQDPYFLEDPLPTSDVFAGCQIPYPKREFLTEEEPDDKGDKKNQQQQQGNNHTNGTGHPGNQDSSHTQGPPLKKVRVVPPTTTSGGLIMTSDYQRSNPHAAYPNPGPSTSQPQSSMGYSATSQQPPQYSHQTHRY
Sequence of UniProt Q86X95 (Q86X95 whole entry, looked up): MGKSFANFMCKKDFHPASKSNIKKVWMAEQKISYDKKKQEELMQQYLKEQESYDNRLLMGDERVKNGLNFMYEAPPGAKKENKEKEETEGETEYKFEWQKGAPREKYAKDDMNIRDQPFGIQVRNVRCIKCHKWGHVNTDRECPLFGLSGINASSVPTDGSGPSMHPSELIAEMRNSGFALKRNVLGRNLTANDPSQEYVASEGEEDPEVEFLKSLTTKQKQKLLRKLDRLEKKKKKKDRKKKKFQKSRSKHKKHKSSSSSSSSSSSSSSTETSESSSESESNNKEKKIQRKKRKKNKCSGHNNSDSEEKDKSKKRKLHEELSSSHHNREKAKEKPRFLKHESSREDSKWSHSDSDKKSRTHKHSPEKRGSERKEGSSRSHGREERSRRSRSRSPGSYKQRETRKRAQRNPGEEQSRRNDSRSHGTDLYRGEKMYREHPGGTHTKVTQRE
Sequence of UniProt Q96GQ5 (Q96GQ5 whole entry, looked up): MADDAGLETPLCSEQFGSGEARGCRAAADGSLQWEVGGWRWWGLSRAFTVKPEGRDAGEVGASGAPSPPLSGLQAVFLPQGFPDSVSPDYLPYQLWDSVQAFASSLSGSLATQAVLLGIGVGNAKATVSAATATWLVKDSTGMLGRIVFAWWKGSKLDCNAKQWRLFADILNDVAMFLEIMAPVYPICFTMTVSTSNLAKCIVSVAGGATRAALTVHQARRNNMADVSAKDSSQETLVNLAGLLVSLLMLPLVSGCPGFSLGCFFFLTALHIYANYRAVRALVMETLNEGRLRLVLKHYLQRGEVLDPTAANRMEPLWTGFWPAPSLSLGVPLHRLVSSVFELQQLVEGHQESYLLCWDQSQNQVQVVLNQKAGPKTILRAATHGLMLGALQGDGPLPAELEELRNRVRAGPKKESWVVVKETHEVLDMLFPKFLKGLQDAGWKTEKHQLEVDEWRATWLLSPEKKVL
Sequence of UniProt O75976 (O75976 whole entry, looked up): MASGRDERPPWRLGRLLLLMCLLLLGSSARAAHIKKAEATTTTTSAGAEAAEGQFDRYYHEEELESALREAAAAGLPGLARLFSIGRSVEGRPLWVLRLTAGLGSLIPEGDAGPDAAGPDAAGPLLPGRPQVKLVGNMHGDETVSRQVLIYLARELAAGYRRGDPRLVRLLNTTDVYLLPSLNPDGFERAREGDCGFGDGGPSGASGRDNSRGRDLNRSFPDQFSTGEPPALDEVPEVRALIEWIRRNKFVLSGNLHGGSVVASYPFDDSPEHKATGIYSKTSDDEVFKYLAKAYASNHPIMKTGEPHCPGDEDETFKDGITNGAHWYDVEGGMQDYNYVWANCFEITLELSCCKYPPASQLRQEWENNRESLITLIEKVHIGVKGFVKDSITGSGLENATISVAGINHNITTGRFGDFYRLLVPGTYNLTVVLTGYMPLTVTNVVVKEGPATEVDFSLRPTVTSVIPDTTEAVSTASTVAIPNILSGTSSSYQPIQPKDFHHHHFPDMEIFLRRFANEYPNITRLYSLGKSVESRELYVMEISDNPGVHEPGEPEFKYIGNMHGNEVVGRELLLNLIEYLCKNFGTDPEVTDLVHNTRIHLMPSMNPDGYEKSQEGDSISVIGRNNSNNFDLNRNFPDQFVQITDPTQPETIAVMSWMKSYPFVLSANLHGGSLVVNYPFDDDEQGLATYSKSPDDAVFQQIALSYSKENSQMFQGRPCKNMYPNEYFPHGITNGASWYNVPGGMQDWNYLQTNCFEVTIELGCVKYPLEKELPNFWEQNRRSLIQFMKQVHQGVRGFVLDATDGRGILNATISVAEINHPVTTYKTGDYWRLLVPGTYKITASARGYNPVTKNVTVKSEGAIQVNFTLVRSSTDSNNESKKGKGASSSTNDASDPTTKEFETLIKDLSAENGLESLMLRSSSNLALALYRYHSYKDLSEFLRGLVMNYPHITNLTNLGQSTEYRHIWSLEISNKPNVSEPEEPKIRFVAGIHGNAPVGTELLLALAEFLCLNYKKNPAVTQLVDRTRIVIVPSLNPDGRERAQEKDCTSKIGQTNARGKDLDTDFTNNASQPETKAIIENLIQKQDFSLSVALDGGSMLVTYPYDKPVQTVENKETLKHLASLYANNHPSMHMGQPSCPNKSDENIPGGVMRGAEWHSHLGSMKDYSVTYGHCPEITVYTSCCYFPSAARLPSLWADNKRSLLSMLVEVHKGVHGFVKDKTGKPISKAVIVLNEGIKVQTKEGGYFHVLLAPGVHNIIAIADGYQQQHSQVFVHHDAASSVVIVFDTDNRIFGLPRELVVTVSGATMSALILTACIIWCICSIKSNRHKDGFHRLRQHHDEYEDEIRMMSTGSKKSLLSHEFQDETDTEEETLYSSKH
Sequence of UniProt Q9Y5S2 (Q9Y5S2 whole entry, looked up): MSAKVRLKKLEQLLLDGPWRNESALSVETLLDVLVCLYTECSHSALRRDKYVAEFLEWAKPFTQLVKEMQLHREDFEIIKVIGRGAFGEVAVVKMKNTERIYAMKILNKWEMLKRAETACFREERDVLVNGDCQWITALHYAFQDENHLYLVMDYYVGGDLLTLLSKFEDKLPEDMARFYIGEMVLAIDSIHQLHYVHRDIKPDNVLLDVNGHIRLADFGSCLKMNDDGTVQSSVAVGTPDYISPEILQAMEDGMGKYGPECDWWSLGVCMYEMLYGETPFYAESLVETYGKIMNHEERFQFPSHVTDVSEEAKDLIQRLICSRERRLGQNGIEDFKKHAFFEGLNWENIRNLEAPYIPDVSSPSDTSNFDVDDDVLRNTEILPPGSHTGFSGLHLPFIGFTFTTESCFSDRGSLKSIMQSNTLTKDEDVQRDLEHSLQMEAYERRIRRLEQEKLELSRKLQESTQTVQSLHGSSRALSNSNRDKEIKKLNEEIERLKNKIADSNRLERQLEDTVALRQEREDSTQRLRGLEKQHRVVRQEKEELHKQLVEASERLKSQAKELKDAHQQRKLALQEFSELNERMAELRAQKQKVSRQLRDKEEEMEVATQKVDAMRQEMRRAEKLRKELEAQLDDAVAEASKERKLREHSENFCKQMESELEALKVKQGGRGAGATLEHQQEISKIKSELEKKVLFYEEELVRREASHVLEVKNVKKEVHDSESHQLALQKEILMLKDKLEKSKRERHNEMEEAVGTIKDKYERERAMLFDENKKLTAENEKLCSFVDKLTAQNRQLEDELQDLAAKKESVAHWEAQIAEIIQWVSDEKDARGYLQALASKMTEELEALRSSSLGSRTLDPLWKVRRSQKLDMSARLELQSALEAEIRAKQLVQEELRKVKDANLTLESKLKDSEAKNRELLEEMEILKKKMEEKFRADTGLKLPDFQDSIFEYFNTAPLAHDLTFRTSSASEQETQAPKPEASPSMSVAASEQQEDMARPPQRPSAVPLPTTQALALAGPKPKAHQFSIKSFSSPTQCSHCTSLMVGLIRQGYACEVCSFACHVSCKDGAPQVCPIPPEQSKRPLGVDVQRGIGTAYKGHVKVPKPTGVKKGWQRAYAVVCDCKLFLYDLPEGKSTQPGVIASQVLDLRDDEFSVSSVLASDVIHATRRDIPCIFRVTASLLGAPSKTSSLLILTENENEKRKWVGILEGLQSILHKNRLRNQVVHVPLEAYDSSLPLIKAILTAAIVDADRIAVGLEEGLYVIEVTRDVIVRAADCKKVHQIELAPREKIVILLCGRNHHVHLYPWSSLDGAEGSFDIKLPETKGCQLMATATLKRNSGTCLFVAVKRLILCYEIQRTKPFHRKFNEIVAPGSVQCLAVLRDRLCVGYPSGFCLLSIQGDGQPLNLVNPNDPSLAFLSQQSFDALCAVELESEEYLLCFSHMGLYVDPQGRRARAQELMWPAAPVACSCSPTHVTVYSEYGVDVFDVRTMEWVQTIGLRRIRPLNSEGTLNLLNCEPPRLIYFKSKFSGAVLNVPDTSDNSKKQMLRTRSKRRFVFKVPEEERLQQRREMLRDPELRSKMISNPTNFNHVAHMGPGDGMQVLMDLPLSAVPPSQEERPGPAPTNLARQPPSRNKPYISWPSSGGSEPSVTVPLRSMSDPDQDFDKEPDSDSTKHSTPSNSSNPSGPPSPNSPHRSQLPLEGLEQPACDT
Sequence of UniProt Q6NZI2 (Q6NZI2 whole entry, looked up): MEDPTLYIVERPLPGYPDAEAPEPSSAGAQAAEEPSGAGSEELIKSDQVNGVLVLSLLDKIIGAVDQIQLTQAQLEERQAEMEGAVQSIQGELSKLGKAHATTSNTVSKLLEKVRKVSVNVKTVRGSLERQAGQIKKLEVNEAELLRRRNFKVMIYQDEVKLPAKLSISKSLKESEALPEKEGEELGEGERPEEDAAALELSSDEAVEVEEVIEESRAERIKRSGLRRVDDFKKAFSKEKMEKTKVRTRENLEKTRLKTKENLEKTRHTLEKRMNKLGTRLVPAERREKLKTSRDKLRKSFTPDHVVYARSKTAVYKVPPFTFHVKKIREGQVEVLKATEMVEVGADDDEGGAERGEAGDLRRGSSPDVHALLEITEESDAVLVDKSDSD

| Target | log2 fold change [1] | log2 fold change [2] | log2 fold change [3] | log2 fold change [4] | log2 fold change [5] | log2 fold change [6] | log2 fold change [7] | log2 fold change [8] | log2 fold change [9] | log2 fold change [10] | log2 fold change [11] | log2 fold change [12] | log2 fold change [13] | log2 fold change [14] | log2 fold change [15] | log2 fold change [16] | log2 fold change [17] | log2 fold change [18] | log2 fold change [19] | log2 fold change [20] |
| --- | --- | --- | --- | --- | --- | --- | --- | --- | --- | --- | --- | --- | --- | --- | --- | --- | --- | --- | --- | --- |
| C4orf33 (UniProt Q8N1A6) | -0.026 | 0.023 | 0.052 | 0.138 | 0.072 | -0.287 (active) | -0.092 | 0.016 | 0.017 | 0.06 | 0.038 | 0.137 | -0.049 | -0.073 | 0.005 | -0.076 | 0.032 | 0 | -0.01 | -0.03 |
| CIR1 (UniProt Q86X95) | -0.008 | -0.035 | -0.254 | 0.055 | -0.054 | -0.029 | -0.144 | -0.016 | -0.008 | 0.002 | -0.023 | 0.121 | -0.05 | 0.083 | 0.128 | 0.198 | 0.175 | 0.169 |  | 0.022 |
| CAVIN1 (UniProt Q6NZI2) | -0.06 | -0.085 | -0.309 | 0.121 | -0.04 | -0.002 | 0.274 | 0.07 | 0.062 | -0.137 | -0.064 | -0.002 | 0.011 | 0.393 | 0 | -0.156 | -0.011 | 0.2 | 0.06 | -0.437 (active) |
| CDK8 (UniProt P49336) | -0.098 | -0.094 | -0.161 | 0.028 | -0.023 | 0.102 | -0.087 | 0.287 | -0.044 | 0.034 | 0.006 | -0.011 | 0.487 (active) | -0.174 | -0.15 | -0.067 | 0.096 | -0.057 |  | -0.005 |
| C16orf58 (UniProt Q96GQ5) | 0.033 | 0.01 | 0.051 | 0.023 | 0.061 | 0.042 | -0.001 | -0.021 | 0.006 | 0.036 | 0.031 | -0.022 | 0.01 | -0.017 | -0.045 | -0.199 | 0.001 | 0.005 | 0.001 | 0.045 |
| CDC42BPB (UniProt Q9Y5S2) | -0.005 | 0.221 | -0.071 | 0.069 | -0.047 | 0.027 | -0.024 | 0.04 | 0.017 | -0.221 | -0.022 | -0.167 | -0.637 (active) | 0.124 | 0.023 | -0.063 | -0.009 | 0.267 | -0.038 | 0.023 |
| CRTC1 isoform 2 (UniProt Q6UUV9) | 0.007 | 0.07 | -0.228 | 0.068 | 0.185 | -0.052 | -0.229 | -0.051 | -0.053 | 0.021 | 0.026 | -0.061 | -0.023 | 0.025 | -0.042 | 0.112 | -0.041 | -0.024 |  | 0.072 |
| CPD (UniProt O75976) | -0.025 | -0.08 | 0.009 | 0.028 | 0.055 | 0.011 | -0.007 | -0.041 | -0.045 | 0.008 | -0.011 | -0.018 | -0.015 | -0.03 | -0.058 | -0.126 | 0.077 | 0.002 | 0.04 | -0.019 |

— the supplement of paper PMC10849652
